From PubChem BioAssay
ssDAF-12 act: S. stercoralis DAF-12 nuclear receptor activators, primary screen, cell-based, luminescence, HEK293, GRIP1 co-expression, lit1-tk-luc; activation, % at 6.8 µM; HEK293 ssDAF-12/GRIP1 lit1-tk-luc reporter; % of 3 µM dafachronic acid response; hit rate 1% among 370,000; Nuclear hormone receptor DAF-12 (Strongyloides stercoralis);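 active means activation above the mean over all tested compounds plus 3 SD, cut at about 0.9% in these data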;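 further: 0% = DMSO-only wells and 100% = 3 µM delta7-dafachronic acid wells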
DAX1 inh-1: DAX1 (NR0B1) inhibitors on StAR promoter, primary screen, cell-based, luminescence, SF-1 (NR5A1), full-length DAX-1. AID 652010, 2013. hit rate 1.1% among 370,000. inhibition, % at 6.8 µM. HEK293T StAR-luciferase reporter, SF-1/DAX-1 repression relief;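 active means inhibition above the mean over all tested compounds plus 3 SD, cut at about 3.6% in these data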;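 further: 0% = DAX-1 cells with DMSO and 100% = cells lacking DAX-1 with DMSO; higher inhibition means more luminescence from relief of DAX-1 repression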
hcDAF-12 act: H. contortus DAF-12 nuclear receptor activators, primary screen, cell-based, luminescence, HEK293, lit1-tk-luc reporter; HEK293 hcDAF-12 lit1-tk-luc reporter; 0% DMSO, 100% Δ7-dafachronic acid; activation, % at 6.8 µM; hit rate 1.4% among 370,000;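 active means activation above the mean of all tested compounds plus 3 SD, cut at about 5.5% in these data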;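 further: 100% = response to 3 µM Δ7-dafachronic acid high control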
DAX1 inh-2: DAX1 (NR0B1) inhibitors, primary screen, cell-based, HEK293, Gal4-DAX1, luciferase luminescence; hit rate 0.99% among 340,000; Nuclear receptor subfamily 0 group B member 1 (Homo sapiens), P51843; inhibition, % at 6.75 µM; HEK293 Gal4-DAX1 luciferase reporter;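 active means inhibition above the mean over all tested compounds plus 3 SD, cut at about 4.2% in these data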;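 further: 0% = DAX1-transfected cells with DMSO and 100% = empty-vector control cells with DMSO; inhibition shows as a rise in luminescence from relieved DAX1 repression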
Target sequence (P51843 207-470 limits assumed): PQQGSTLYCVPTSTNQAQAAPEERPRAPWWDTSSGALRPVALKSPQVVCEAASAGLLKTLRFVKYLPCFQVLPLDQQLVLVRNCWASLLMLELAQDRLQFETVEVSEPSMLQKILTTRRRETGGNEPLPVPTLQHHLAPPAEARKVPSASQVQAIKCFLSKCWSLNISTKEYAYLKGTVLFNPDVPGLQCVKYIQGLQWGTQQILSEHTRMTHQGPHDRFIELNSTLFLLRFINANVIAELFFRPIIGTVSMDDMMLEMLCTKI
hgDAF12 agonist: H. glycines DAF-12 receptor agonists, primary screen, cell-based, luminescence, HEK293, GAL4 fusion, UAS-luciferase; Nuclear hormone receptor DAF-12 (Heterodera glycines), GAL4 fusion; HEK293 GAL4-hgDAF12 UAS-luciferase reporter, agonist luminescence; normalized to butyrate control; activation, % at 6.8 µM; hit rate 1.8% among 370,000; AID 687014, 2013;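 active means activation above a cutoff set at the mean of all screened compounds plus 3 SD, cut at about 10% in these data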;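 further: 0% = DMSO wells and 100% = sodium butyrate wells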
hgDAF12 ag: H. glycines DAF-12 receptor agonists, confirmation, cell-based, luminescence, HEK293, GAL4-LBD fusion; shares compounds with hgDAF12 agonist; HEK293 GAL4-hgDAF12 luciferase reporter, agonist mode; percent of butyrate response; activation, % at 6.8 µM; hit rate 80% among 3,300; AID 743050, 2013;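 active means mean activation over triplicate wells above the hit cutoff derived from the earlier primary screen, cut at about 11% in these data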;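 further: 0% = DMSO low control and 100% = 2 mM sodium butyrate high control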
LXRb DAF12 ctr: LXR agonists, Gal4 luciferase reporter, confirmation, counter-screen for hgDAF-12 agonist project, cell-based, luminescence, HEK293, H. glycines campaign. 3,300 tested, under 10 active. activation, % at 6.8 µM. 24 h. AID 743051, 2013. shares compounds with hgDAF12 agonist;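 active means mean activation of the triplicate above a set limit carried over from the primary screen, none filed active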
An asterisk follows results filed as active; . = no result given. Compounds with a hit are over-represented: about 4.1% of the library has one in this group of screens.

SMILES	ssDAF-12 act	DAX1 inh-1	hcDAF-12 act	DAX1 inh-2	hgDAF12 agonist	hgDAF12 ag	LXRb DAF12 ctr
O=C(Nc1ccccc1)c1ccc2c(c1)OCCO2	0	2	5.8*	1	13*	13*	1
FC(F)(F)c1ccccc1Cc1c(-c2ccccc2)nc2ccc(Cl)cn12	0	1	2	.	6	.	.
CCN1C[C@@H]2[C@@H]3C(=O)N(C)C(=O)[C@@H]3[C@](CC)(C1=O)N2C(=O)c1ccccc1	-2	0	-1	0	1	.	.
O=C(NN=C1CCCC1)c1cccc(O)c1	1	3	3	1	14*	2	0
COC(=O)[C@]12C[C@H](CC(=O)NCc3ccccc3)C(=O)N(CCc3ccc(OC)c(OC)c3)C1=C[C@H](C1CCCC1)O[C@@H]2C	-2	-1	-2	.	1	.	.
COc1ccc(-c2nc3c4ccccc4ccn3c2CN2CCCCC2)cc1OC	-1	-1	1	0	2	.	.
COc1ccc(S[C@]2(C(=O)N3CCN(C(C)=O)CC3)CC(=O)N(C(=O)CCc3ccccc3)[C@@H]2c2ccc(OC)cc2)cc1	-2	-1	3	.	3	.	.
COc1ccc(C2C(C(=O)Nc3ccc(F)cc3)CCC(=O)N2c2ccc(OC)cc2)cc1 (stereo not drawn)	-1	0	-1	.	-1	.	.
COc1ccc2c(c1OC)C(=O)OC2Nc1nc(-c2cc3ccccc3oc2=O)cs1 (stereo not drawn)	1	4.3*	5	0	18*	17*	1
O=C(CSc1ccc2nnc(CCNC(=O)c3ccc(F)cc3)n2n1)NCc1ccco1	-1	1	-3	1	-1	.	.
CCC(=O)N1CCc2cc(Br)c(S(=O)(=O)NCCCN(CC)Cc3ccccc3)cc21	0	0	1	.	0	.	.
CCCCCC[C@@H](CN(CCCC)S(C)(=O)=O)c1ccccc1	-1	-2	-2	.	2	.	.
Cc1cc(C)n2nc(C(=O)Nc3nccs3)nc2n1	0	1	4	2	17*	12*	0
Cc1ccc(Cl)c(OCC(=O)Nc2ccc3c(c2)OCCO3)c1	-1	2	1	4	14*	15*	1
O=c1cc(-c2ccccc2)oc2ccc(O)cc12	-1	2	3	7.8*	17*	14*	1
Cc1ccc(NC(=S)NCc2cccnc2)cc1	-1	0	1	-1	0	.	.
Cc1ccc(C)c(NC(=O)c2nc(Cl)ccc2Cl)c1	0	0	4	1	14*	5	0
Cc1ccc(-c2nc3ccccc3nc2-c2ccccc2)cc1	-1	0	3	1	-1	.	.
COc1ccc2cc(-c3ccn[nH]3)ccc2c1	1	1	4	3	14*	15*	1
Clc1ccc(Cc2noc(-c3cccs3)n2)cc1	-1	1	1	1	19*	9	0
COC(=O)[C@]12C[C@H](CC(=O)NCc3ccc(OC)c(OC)c3)C(=O)N(Cc3ccc(Cl)cc3Cl)C1=C[C@H](C(C)(C)C)O[C@@H]2C	-1	-1	-1	.	0	.	.
CCOc1ccc(CC(=O)C2C(=O)CCCC2=O)cc1OCC	.	.	.	0	.	.	.
COc1ccc(-c2cc(C(=O)c3c(N)n(C)c(=O)n(C)c3=O)c3ccccc3n2)cc1	1.7*	1	5	2	14*	10*	0
CCOC(=O)c1ccc(NC(=O)c2nc[nH]c2C(=O)N2CCN(C(=O)OC(C)(C)C)CC2)cc1	-1	0	-1	.	-2	.	.
c1cnn2c(-c3ccc4c(c3)CCO4)cnc2c1	-1	1	-1	.	14*	8	0
SMILES	ssDAF-12 act	DAX1 inh-1	hcDAF-12 act	DAX1 inh-2	hgDAF12 agonist	hgDAF12 ag	LXRb DAF12 ctr
O=C(O)c1ccc(/C=C/c2ccc3cccc(O)c3n2)cc1	0	3	3	1	15*	11*	0
O=C(N=C1SCC(=O)N1c1ccccc1Cl)c1ccccc1	1	2	3	1	17*	9	1
COc1ccc(C#Cc2ccc3c(c2)[C@H]2[C@H](CCN2S(=O)(=O)c2ccccc2F)[C@H](CO)N3C)cc1	-1	1	-3	.	-1	.	.
O=C(Nc1ccc2nc(-c3ccccn3)c(-c3ccccn3)nc2c1)N1CCOCC1	-1	0	-1	0	15*	0	0
CCOC(=O)N/N=C\c1ccccc1OC/C=C/c1ccccc1	0	-2	1	0	14*	8	0
Cc1ccc(SCCN2CCC(C)CCC2=O)cc1 (stereo not drawn)	0	2	3	2	14*	17*	1
O=C(OCc1cccnc1)C1=Cc2ccccc2OC1	-1	1	-1	-1	14*	3	0
C[C@H](O)[C@@H]1CN2CCc3ccc(-c4ccc5c(c4)OCO5)cc3[C@@H]2C[C@@H]1N(C)C(=O)Nc1ccccc1	-1	1	1	.	3	.	.
CCN(C(=O)CSc1nnc(-c2cccnc2)n1Cc1ccco1)c1ccccc1	0	0	-2	.	0	.	.
COc1ccc(N=C2SCC(=O)N2c2ccc(OC)cc2)cc1	-1	-1	-1	0	0	.	.
O=C(N/N=C/C(Cl)=C\c1ccccc1)c1cccs1	1.4*	2	4	3	18*	16*	1
CCOC(=O)c1sc(NC(=O)CSc2ncccn2)nc1C	-1	-1	0	0	3	.	.
Cc1nc2cc(NC(=O)Nc3cccc4ccccc34)ccc2n1C	0	3	2	2	18*	12*	1
COC(=O)c1cn(C(=O)c2ccc3c(c2)OCO3)c2ccccc12	-1	-1	-1	1	-2	.	.
CC(C)C(=O)N1CC[C@H]2[C@H](CCCN2Cc2cc(F)cc(F)c2)C1	-2	0	-1	.	8	.	.
O=C(c1ccc(Cl)cc1)c1coc2ccc(O)cc12	0	3	3	3	17*	18*	1
CSc1nc2ccc(NC(=O)c3ccco3)cc2s1	-1	2	4	2	18*	11*	1
